Compounds without any hit were thinned out: in the full panel of roughly 83,000, 20% have a hit.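 Compound tested at a single concentration for 48 hours in 96-well plates; a percent growth value below 10 was scored as active.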 The source made the active and inactive calls.
How the values were obtained:
Assay in all cases: NCI-60 one-dose screen, 48 h (100 = growth as untreated, 0 = no growth, -100 = all killed)
DU-145 prostate = settings: 10 µM unless noted
K-562 leukemia = settings: 10 µM unless noted
MALME-3M melanoma = settings: 10 µM unless noted
MDA-MB-231 breast = settings: 10 µM unless noted
RXF 393 renal = settings: 10 µM unless noted
SF-268 CNS = settings: 10 µM unless noted
SF-295 CNS = settings: 10 µM unless noted
SF-539 CNS = settings: 10 µM unless noted
UACC-257 melanoma = settings: 10 µM unless noted
M14 melanoma = settings: 10 µM unless noted
HCT-15 colon = settings: 10 µM unless noted
HT29 colon = settings: 10 µM unless noted
SNB-19 CNS = settings: 10 µM unless noted
U251 CNS = settings: 10 µM unless noted
PC-3 prostate = settings: 10 µM unless noted
SK-MEL-5 melanoma = settings: 10 µM unless noted
UACC-62 melanoma = settings: 10 µM unless noted
SK-MEL-28 melanoma = settings: 10 µM unless noted
LOX IMVI melanoma = settings: 10 µM
SNB-75 CNS = settings: 10 µM unless noted

Measured: growth

CCOC(=O)c1ccc(Nc2nc(NN)nc(-c3ccc(OC)cc3)c2C#N)cc1
active: K-562 leukemia 1.69%
inactive: DU-145 prostate 113% | MALME-3M melanoma 92.4% | MDA-MB-231 breast 85.1% | RXF 393 renal 124% | SF-268 CNS 98.2% | SF-295 CNS 111% | SF-539 CNS 110% | UACC-257 melanoma 46% | M14 melanoma 71.6% | HCT-15 colon 106% | HT29 colon 115% | SNB-19 CNS 92.2% | U251 CNS 106% | PC-3 prostate 85.2% | SK-MEL-5 melanoma 90.1% | UACC-62 melanoma 93.4% | SK-MEL-28 melanoma 113%

COc1ccc(-c2ccnc(SCc3cc4cc(OC)ccc4[nH]c3=O)n2)cc1
inactive: DU-145 prostate 43.7% | MALME-3M melanoma 36.7% | MDA-MB-231 breast 22.7% | SF-268 CNS 36.6% | SF-295 CNS 17.5% | SF-539 CNS 20.5% | UACC-257 melanoma 38% | M14 melanoma 19.8% | HCT-15 colon 10.5% | HT29 colon 19.9% | SNB-19 CNS 36.3% | U251 CNS 22.7% | PC-3 prostate 23.8% | LOX IMVI melanoma 18.7% | SK-MEL-28 melanoma 36.5%
active: K-562 leukemia 4.74% | RXF 393 renal 7.02% | SK-MEL-5 melanoma -3.59%

O=c1oc2ccccc2cc1-c1csc(N=Nc2c(O)[nH]c3ccc(Cl)cc23)n1
inactive: DU-145 prostate 98% | K-562 leukemia 104% | MALME-3M melanoma 96.2% | MDA-MB-231 breast 113% | SF-268 CNS 82.1% | SF-295 CNS 87.9% | SF-539 CNS 94.2% | UACC-257 melanoma 104% | M14 melanoma 109% | HCT-15 colon 98.8% | HT29 colon 107% | SNB-75 CNS 98.1% | SNB-19 CNS 89.7% | U251 CNS 101% | PC-3 prostate 108% | SK-MEL-5 melanoma 98.7% | UACC-62 melanoma 92% | LOX IMVI melanoma 100% | SK-MEL-28 melanoma 109%

Cc1ccc(/C=C/c2n(Cc3ccc4ccccc4c3)c3ccccc3[n+]2Cc2ccc3ccccc3c2)cc1
active: DU-145 prostate -90.1% | K-562 leukemia -25.6% | MALME-3M melanoma -90.2% | MDA-MB-231 breast -47.3% | SF-268 CNS -65.1% | SF-295 CNS -98.5% | SF-539 CNS -96.5% | UACC-257 melanoma -71.5% | M14 melanoma -74.1% | HCT-15 colon -86.2% | HT29 colon -50.4% | SNB-19 CNS -58.5% | U251 CNS -42.1% | PC-3 prostate -88.3% | SK-MEL-5 melanoma -100% | UACC-62 melanoma -63.6% | LOX IMVI melanoma -87.9% | SK-MEL-28 melanoma -92.3%

C=C1CC[C@@H]2[C@]3(C)COC(c4cn[nH]c4-c4ccc(OC)cc4)O[C@@H]3CC[C@@]2(C)[C@@H]1C/C=C1/C(=O)OCC1O (stereo not given in full)
inactive: SNB-19 CNS 18.5% | PC-3 prostate 39.3%
active: DU-145 prostate -27.2% | K-562 leukemia -31.2% | MALME-3M melanoma -62.1% | RXF 393 renal -58.5% | SF-268 CNS 3.8% | SF-295 CNS -41.9% | SF-539 CNS -87.2% | UACC-257 melanoma -24.6% | M14 melanoma -50.9% | HCT-15 colon -35.3% | HT29 colon -26.3% | SNB-75 CNS -16.5% | U251 CNS -76% | SK-MEL-5 melanoma -94.3% | UACC-62 melanoma -75.2% | SK-MEL-28 melanoma -52.2%

CC1=C(C(=O)OC(C)C)C(c2cccc(O)c2)NC(=S)N1 (stereo not given)
inactive: DU-145 prostate 104% | K-562 leukemia 83.2% | MALME-3M melanoma 92.7% | RXF 393 renal 110% | SF-268 CNS 109% | SF-295 CNS 96.8% | SF-539 CNS 94.7% | UACC-257 melanoma 92.8% | M14 melanoma 109% | HCT-15 colon 106% | HT29 colon 102% | SNB-75 CNS 105% | SNB-19 CNS 96.8% | U251 CNS 103% | PC-3 prostate 107% | SK-MEL-5 melanoma 98.8% | UACC-62 melanoma 91.3% | SK-MEL-28 melanoma 103%

O=C(O)c1cccc(-c2ccc(/C=N/NC(=O)c3[nH]c4ccc(Br)cc4c3-c3ccccc3)s2)c1
active: RXF 393 renal -2.3%
inactive: DU-145 prostate 55.6% | K-562 leukemia 19.8% | MALME-3M melanoma 57.9% | SF-268 CNS 39% | SF-295 CNS 15.6% | SF-539 CNS 16.1% | UACC-257 melanoma 85.5% | M14 melanoma 47.9% | HCT-15 colon 17.4% | HT29 colon 69% | SNB-75 CNS 29.6% | SNB-19 CNS 26.2% | U251 CNS 27% | PC-3 prostate 56.9% | SK-MEL-5 melanoma 30.1% | UACC-62 melanoma 19.5% | SK-MEL-28 melanoma 44.2%

O=C(/C=C/c1cccc(OCc2ccc(F)cc2)c1)c1nc2ccccc2[nH]1
active: K-562 leukemia -14.6% | HCT-15 colon -58.4% | HT29 colon -46.1% | U251 CNS -70.9%
inactive: DU-145 prostate 70.3% | MALME-3M melanoma 95.8% | RXF 393 renal 57.7% | SF-268 CNS 95.1% | SF-295 CNS 74.2% | SF-539 CNS 44.7% | UACC-257 melanoma 76.1% | M14 melanoma 13.8% | SNB-75 CNS 116% | SNB-19 CNS 68.4% | PC-3 prostate 15% | SK-MEL-5 melanoma 65.5% | UACC-62 melanoma 72.6% | SK-MEL-28 melanoma 104%

Reference: PubChem BioAssay (NCI)
